# Laboratory results: publication PMC11062922 (Nature Chemical Biology, 2023)
# Where two headings read alike, the source gives them in different places.
# Assays:
# Parameters in all cases: species or system human, MV4-11 + K-562 + COLO205 + SK-N-BE2 + OVCAR-8
# CDK7 = settings: read-out: apparent Kd, compound concentrations: 100 nM and 1000 nM (sheet 'Samples'), n = 1
# ERCC2 = settings: read-out: apparent Kd, compound concentrations: 100 nM and 1000 nM (sheet 'Samples'), n = 1
# FER = settings: read-out: apparent Kd; compound concentrations: 100 nM and 1000 nM (sheet 'Samples'), CATDS: 5.24891250459407E-2; n = 1
# PTK2B = settings: read-out: apparent Kd, compound concentrations: 100 nM and 1000 nM (sheet 'Samples'), n = 1
# PTK2 = settings: read-out: apparent Kd; compound concentrations: 100 nM and 1000 nM (sheet 'Samples'), CATDS: 4.2596941934388698E-2; n = 1
# RPS6KA6 = settings: read-out: apparent Kd, n = 1
# TNK2 = settings: read-out: apparent Kd; compound concentrations: 100 nM and 1000 nM (sheet 'Samples'), CATDS: 6.2991293235435897E-2; n = 1
# CDKL5 = settings: read-out: apparent Kd, n = 1
# FLT3 = settings: read-out: apparent Kd, n = 1
# LATS1 = settings: read-out: apparent Kd, n = 1
# MYLK3 = settings: read-out: apparent Kd, compound concentrations: 100 nM and 1000 nM (sheet 'Samples'), n = 1
# DYRK1A = settings: read-out: apparent Kd, n = 1
# PRKCD = settings: read-out: apparent Kd, n = 1
# STK10 = settings: read-out: apparent Kd, compound concentrations: 100 nM and 1000 nM (sheet 'Samples'), n = 1
# PLK4 = settings: read-out: apparent Kd; compound concentrations: 100 nM and 1000 nM (sheet 'Samples'), CATDS: 8.6919710650877405E-2; n = 1
# PRKCQ = settings: read-out: apparent Kd, n = 1
# PRKD2 = settings: read-out: apparent Kd, n = 1
# PRKD3 = settings: read-out: apparent Kd, n = 1
# MARK4 = settings: read-out: apparent Kd, n = 1
# [1] = compound concentrations:100 nM and 1000 nM (sheet 'Samples')
structure (smiles),measurement,setting,value
Cn1cc(C2=C(c3ccc(OC[C@@H](O)CO)cc3)C(=O)NC2=O)c2ccccc21 [RO3208546-000],potency estimated from few doses,CDK7; CATDS: 4.6127698813653598E-2,768 nM
same,potency estimated from few doses,ERCC2; CATDS: 5.3996089618989399E-2,559 nM
same,potency estimated from few doses,FER,590 nM
same,potency estimated from few doses,PTK2B; CATDS: 4.1151087302781601E-2,996 nM
same,potency estimated from few doses,PTK2,918 nM
same,potency estimated from few doses,"RPS6KA6; compound concentrations: 100 nM and 1000 nM (sheet 'Samples'), CATDS: 5.0913712031047997E-2",626 nM
same,potency estimated from few doses,TNK2,422 nM
CN[C@H](C#Cc1c(F)ccc2c1/C(=C/c1[nH]ccc1OC)C(=O)N2)CO.Cl [RO0283049-001],potency estimated from few doses,"CDKL5; compound concentrations: 100 nM and 1000 nM (sheet 'Samples'), CATDS: 0.200980885548627",17.8 nM
same,potency estimated from few doses,"FLT3; compound concentrations: 100 nM and 1000 nM (sheet 'Samples'), CATDS: 0.132856529197414",31.3 nM
same,potency estimated from few doses,"LATS1; compound concentrations: 100 nM and 1000 nM (sheet 'Samples'), CATDS: 5.43155260129227E-2",134 nM
same,potency estimated from few doses,MYLK3; CATDS: 2.9648763968158898E-2,504 nM
COc1cc[nH]c1/C=C1\C(=O)Nc2ccc([N+](=O)[O-])c(N3CC[C@@H](O)C3)c21 [RO0504985-000],potency estimated from few doses,"CDKL5; compound concentrations: 100 nM and 1000 nM (sheet 'Samples'), CATDS: 0.118567124910979",46.7 nM
same,potency estimated from few doses,"FLT3; compound concentrations: 100 nM and 1000 nM (sheet 'Samples'), CATDS: 3.5682803402027001E-2",989 nM
CC(C)(CO)CNC(=O)c1ccc2c(c1)/C(=N/Nc1ccc(S(N)(=O)=O)cc1)C(=O)N2 [GW301784X],potency estimated from few doses,CDKL5; [1],172 nM
CCn1c(-c2nonc2N)nc2cncc(C(=O)N3CC[C@H](N)C3)c21.Cl [SB-772077-B],potency estimated from few doses,DYRK1A; [1],1520 nM
same,potency estimated from few doses,PRKCD; [1],843 nM
O=C1N=C(NCCc2ccccc2Cl)S/C1=C\c1ccc2ncccc2c1 [RO4498484-000],potency estimated from few doses,"CDKL5; compound concentrations: 100 nM and 1000 nM (sheet 'Samples'), CATDS: 6.1493092563951302E-2",1600 nM
same,potency estimated from few doses,"DYRK1A; compound concentrations: 100 nM and 1000 nM (sheet 'Samples'), CATDS: 8.1161352179904903E-2",673 nM
same,potency estimated from few doses,"FLT3; compound concentrations: 100 nM and 1000 nM (sheet 'Samples'), CATDS: 6.2849399961882796E-2",1470 nM
CNc1nccc(-c2ccc3c(N)n[nH]c3c2)n1 [GSK2206003A],potency estimated from few doses,"DYRK1A; compound concentrations: 100 nM and 1000 nM (sheet 'Samples'), CATDS: 5.2030559523690803E-2",1370 nM
same,potency estimated from few doses,MYLK3; CATDS: 6.3436586084605395E-2,601 nM
same,potency estimated from few doses,STK10; CATDS: 6.2859781396148603E-2,622 nM
CC(C)N1CC(=O)N(C)c2cnc(Nc3cccc(S(=O)(=O)CCN4CCOCC4)c3)nc21 [BI00009348],potency estimated from few doses,STK10; CATDS: 5.40109770146803E-2,1450 nM
O=C1N=C(N[C@@H](CO)Cc2ccccc2)S/C1=C\c1ccc2ncccc2c1 [RO4509200-000],potency estimated from few doses,"CDKL5; compound concentrations: 100 nM and 1000 nM (sheet 'Samples'), CATDS: 0.117206813575506",975 nM
same,potency estimated from few doses,"DYRK1A; compound concentrations: 100 nM and 1000 nM (sheet 'Samples'), CATDS: 0.168916103718072",440 nM
COc1cc2ncn(-c3cc(OCc4ccccc4S(C)(=O)=O)c(C#N)s3)c2cc1OC [GSK319347A],potency estimated from few doses,MYLK3; CATDS: 9.2768404511317695E-2,1190 nM
same,potency estimated from few doses,PLK4,1390 nM
Cl.Cl.NC[C@H](CC1CCCCC1)NC(=O)c1ccc(-c2ccnc3[nH]ccc23)s1.NC[C@H](CC1CCCCC1)NC(=O)c1ccc(-c2ccnc3[nH]ccc23)s1 [GSK1581428A],potency estimated from few doses,LATS1; [1],1120 nM
same,potency estimated from few doses,PRKCD; [1],719 nM
Cl.Cl.NCC(NC(=O)c1cc(-c2ccnc3[nH]ccc23)cs1)c1ccccc1.NCC(NC(=O)c1cc(-c2ccnc3[nH]ccc23)cs1)c1ccccc1 (stereo not shown) [GSK1229959A],potency estimated from few doses,CDK7; CATDS: 2.3944449367716902E-2,349 nM
same,potency estimated from few doses,"CDKL5; compound concentrations: 100 nM and 1000 nM (sheet 'Samples'), CATDS: 5.0422739373742101E-2",33.2 nM
same,potency estimated from few doses,"DYRK1A; compound concentrations: 100 nM and 1000 nM (sheet 'Samples'), CATDS: 1.8409243102770301E-2",1200 nM
same,potency estimated from few doses,ERCC2; CATDS: 2.07815599628208E-2,649 nM
same,potency estimated from few doses,MYLK3; CATDS: 2.3428006567825201E-2,382 nM
same,potency estimated from few doses,"PRKCD; compound concentrations: 100 nM and 1000 nM (sheet 'Samples'), CATDS: 2.3457230282112398E-2",380 nM
same,potency estimated from few doses,"PRKCQ; compound concentrations: 100 nM and 1000 nM (sheet 'Samples'), CATDS: 1.8945184174552199E-2",1030 nM
same,potency estimated from few doses,PTK2B; CATDS: 1.9759894186564299E-2,828 nM
NS(=O)(=O)c1ccc(NC=C2C(=O)Nc3ccc4ncsc4c32)cc1 [GW589933X],potency estimated from few doses,"CDKL5; compound concentrations: 100 nM and 1000 nM (sheet 'Samples'), CATDS: 7.9596409580243901E-2",52.4 nM
same,potency estimated from few doses,"FLT3; compound concentrations: 100 nM and 1000 nM (sheet 'Samples'), CATDS: 2.3969492803236899E-2",581 nM
same,potency estimated from few doses,"LATS1; compound concentrations: 100 nM and 1000 nM (sheet 'Samples'), CATDS: 1.9733333265128199E-2",1020 nM
same,potency estimated from few doses,MYLK3; CATDS: 0.127483608454634,23.7 nM
same,potency estimated from few doses,"PRKD2; compound concentrations: 100 nM and 1000 nM (sheet 'Samples'), CATDS: 1.78038958195245E-2",1460 nM
same,potency estimated from few doses,"PRKD3; compound concentrations: 100 nM and 1000 nM (sheet 'Samples'), CATDS: 1.69814633200863E-2",1760 nM
COc1cccc(C2=C(c3c(C)n(C)c4ccccc34)C(=O)NC2=O)c1 [RO3300167-000],potency estimated from few doses,"LATS1; compound concentrations: 100 nM and 1000 nM (sheet 'Samples'), CATDS: 7.6284475672850502E-2",1700 nM
same,potency estimated from few doses,"MARK4; compound concentrations: 100 nM and 1000 nM (sheet 'Samples'), CATDS: 8.0513919134026293E-2",1480 nM
same,potency estimated from few doses,"PRKD2; compound concentrations: 100 nM and 1000 nM (sheet 'Samples'), CATDS: 8.0855416148342393E-2",1470 nM
same,potency estimated from few doses,"PRKD3; compound concentrations: 100 nM and 1000 nM (sheet 'Samples'), CATDS: 7.4607672697658597E-2",1800 nM
COc1cc[nH]c1/C=C1\C(=O)Nc2ccc(F)c(I)c21 [RO0281567-000],potency estimated from few doses,"FLT3; compound concentrations: 100 nM and 1000 nM (sheet 'Samples'), CATDS: 0.206841572593601",374 nM
same,potency estimated from few doses,MYLK3; CATDS: 0.10963488486357401,1520 nM
NS(=O)(=O)c1ccc(N/C=C2\C(=O)Nc3ccc4ncsc4c32)cc1 [GW297361X],potency estimated from few doses,"CDKL5; compound concentrations: 100 nM and 1000 nM (sheet 'Samples'), CATDS: 5.4362762723509199E-2",448 nM
same,potency estimated from few doses,"FLT3; compound concentrations: 100 nM and 1000 nM (sheet 'Samples'), CATDS: 4.1021562023835299E-2",799 nM
same,potency estimated from few doses,MYLK3; CATDS: 0.13217199419509801,106 nM
same,potency estimated from few doses,"PRKD2; compound concentrations: 100 nM and 1000 nM (sheet 'Samples'), CATDS: 2.8859084082920799E-2",2200 nM
CCn1c(-c2nonc2N)nc2cncc(Br)c21 [SB-738004],potency estimated from few doses,DYRK1A; [1],717 nM
same,potency estimated from few doses,FLT3; [1],1190 nM
same,potency estimated from few doses,PRKCD; [1],649 nM
same,potency estimated from few doses,PRKCQ; [1],2390 nM
Cn1cc(C2=C(c3c(S(C)=O)n(C)c4ccccc34)C(=O)NC2=O)c2ccccc21 (stereo not shown) [RO0317379-000],potency estimated from few doses,"CDKL5; compound concentrations: 100 nM and 1000 nM (sheet 'Samples'), CATDS: 0.106131192264054",1600 nM
Cc1occc1-c1nc(N)c(OC[C@@H](N)Cc2c[nH]c3ccccc23)cc1-c1cc2c(C)n[nH]c2cn1 [GSK1660450B],potency estimated from few doses,DYRK1A; [1],1790 nM
same,potency estimated from few doses,MARK4; [1],1110 nM
same,potency estimated from few doses,PRKCD; [1],8.62 nM
same,potency estimated from few doses,PRKD2; [1],386 nM
same,potency estimated from few doses,PRKD3; [1],170 nM
same,potency estimated from few doses,RPS6KA6; [1],19.1 nM
